Our source for the activation values is PubChem BioAssay AID2796 (The Scripps Research Institute Molecular Screening Center, 2010).

The campaign covered roughly 320,000 compounds. About 8,000 (2.5%) were called active. Only a selection was taken, and actives are over-represented in it overall. Values without a mark were called inactive. Rule as the data show it: active = activation above about 47%; inactive = the rest.

Sequence of Aryl hydrocarbon receptor (Homo sapiens) (P35869 whole entry, looked up): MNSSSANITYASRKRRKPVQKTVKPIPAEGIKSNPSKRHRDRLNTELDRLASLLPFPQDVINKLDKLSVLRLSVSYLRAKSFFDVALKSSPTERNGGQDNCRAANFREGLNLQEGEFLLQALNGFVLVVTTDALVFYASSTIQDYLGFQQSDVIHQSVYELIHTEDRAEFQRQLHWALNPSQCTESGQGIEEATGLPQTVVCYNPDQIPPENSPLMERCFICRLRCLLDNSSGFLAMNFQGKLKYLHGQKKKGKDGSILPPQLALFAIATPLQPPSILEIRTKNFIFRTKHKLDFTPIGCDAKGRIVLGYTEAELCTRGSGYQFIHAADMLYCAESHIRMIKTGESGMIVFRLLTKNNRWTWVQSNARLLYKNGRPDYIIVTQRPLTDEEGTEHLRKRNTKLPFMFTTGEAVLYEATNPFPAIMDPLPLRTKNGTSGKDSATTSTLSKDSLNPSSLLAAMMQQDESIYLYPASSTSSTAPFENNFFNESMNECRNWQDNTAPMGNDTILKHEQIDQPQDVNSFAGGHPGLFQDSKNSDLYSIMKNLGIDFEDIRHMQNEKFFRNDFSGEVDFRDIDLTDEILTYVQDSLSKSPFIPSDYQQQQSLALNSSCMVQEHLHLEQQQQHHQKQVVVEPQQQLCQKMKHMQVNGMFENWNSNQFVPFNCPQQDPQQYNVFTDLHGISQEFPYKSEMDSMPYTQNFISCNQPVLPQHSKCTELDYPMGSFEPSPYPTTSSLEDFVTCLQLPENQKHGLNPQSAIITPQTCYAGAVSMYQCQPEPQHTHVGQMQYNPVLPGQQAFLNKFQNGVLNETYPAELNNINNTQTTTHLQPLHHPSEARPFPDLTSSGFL

The assay concerns the target Aryl hydrocarbon receptor (Homo sapiens) (UniProt P35869). Put plainly: AHR activators, primary screen, cell-based, luminescence, luciferase reporter, human (AID 2796).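 Also: 0% = vehicle wells and 100% = reference agonist.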 As to conditions: AHR-responsive luciferase reporter cells, at 5 µM, hits give high values. On the technique in general: In a reporter assay the amount or activity of a reporter protein is the signal.
Turning to `O=C(NCCCn1ccnc1)c1ccccc1F`, the activation was 12.6%.
As to `O=C(Nc1ccncc1)c1cc(-c2ccccn2)nc2ccc(Br)cc12`, the activation was 4.97%.
To `O=C(Nc1ccnc(-c2ccncc2)n1)c1cccs1` belongs 55.7% (active); to `CN(c1ccccc1)c1ccc(/C=c2\s/c(=C(/C#N)C(=O)C(C)(C)C)n(Cc3ccco3)c2=O)cc1`, 0.79%; to `Cc1cccc(NC(=S)Nc2ccc(Cl)c(Cl)c2)c1`, 2.86%.
Consider `COc1cc(NC(=O)c2cccs2)ccc1NC(=O)c1ccccc1Cl`, for which the activation was -11.1%.
In the case of `COc1cccc(-c2nnc(SCCOc3ccc4c(C)cc(=O)oc4c3)o2)c1`, the activation is -2.36%.
Turning to `Cc1ccccc1Nc1nc(-c2cccnc2)cs1`, the activation is 2.23%.
With `CCN(CC)c1ccc(C(=O)N/N=C/c2ccc(N3CCOCC3)cc2)cc1`, the activation was 19%.
For the compound `Cc1ccc(-c2nn(-c3ccccc3)cc2C(=O)NCCCN2CCCC2=O)cc1`, the activation is 1.15%.
As to `CCOC(=O)C1CCN(c2ncnc3c2oc2ccc(Br)cc23)CC1`, the activation is 66.9% (active).
In the case of `COc1ccc(Nc2ncnc3ccc(Br)cc23)c(OC)c1`, the activation was 52.9% (active).
To `CC(C)CC(=O)NC(=S)Nc1ccc(F)cc1F` belongs -1.68%.
To `O=C(CNC(=O)Cc1ccccc1)NCC(=O)OCC(=O)c1ccccc1Cl` belongs 22.1%; to `COc1ccc([N+](=O)[O-])cc1NC(=O)CC1SC(=Nc2cccc(C)c2C)N(/N=C(\C)c2ccc(C)cc2)C1=O` (centres undefined), 2.69%; to `Cc1cccc(C(=O)Nc2nnc(Cc3c[nH]c4ccccc34)s2)c1`, 22.8%.
For the compound `Cc1ccccc1NS(=O)(=O)CCCCC(Cl)(Cl)Cl`, the activation was -0.27%.
As to `Cc1c(C)c(C)c2[nH]c(=S)[nH]c2c1C`, the activation is 52.1% (active).
`C#CCNC(=O)C1=C[C@@H](c2ccccc2)[C@H](CCCO)[C@@H](OCC)O1`: the activation was 1.77%.
In the case of `CCCCSc1nc2ccccc2[nH]1`, the activation is 1.07%.
Then `Cc1cc(Cl)ccc1OCCCC(=O)Nc1cccc(-n2cnnn2)c1`, with 2.58%; and `CN1CCC(CN)(N2CCN(c3ccccc3)CC2)CC1`, with 2.54%; and `Cc1ccc(-c2nc3ccccc3[nH]2)cc1N`, with 47.4% (active).
Consider `COc1cccc(C(=O)Nc2cccnc2)c1OC`, for which the activation is 19.2%.
For the compound `O=C(CCS(=O)(=O)Cc1ccccc1)Nc1ccc2c(c1)OCCO2`, the activation was 3.19%.
`CCCn1c(C(O)c2ccc(OCC)cc2)nc2ccccc21` (centres undefined): the activation is 0.65%.
Then `CCCCCC(=O)N1CCN(S(=O)(=O)c2ccc3c(c2)OCCCO3)CC1`, with 1.73%; and `CC(C)(C)C1CCC(=NNC(=O)c2ccc(Br)o2)CC1` (centres undefined), with 9.69%; and `C=CCN1C2CCCC1CC(NC(=S)Nc1cccc(OC)c1)C2` (centres undefined), with -0.24%.
Consider `N#Cc1ccccc1NC(=O)c1ccc2c(c1)OCO2`, for which the activation was 32.1%.
Turning to `S=c1[nH]nc(-c2cc(-c3ccsc3)n[nH]2)n1-c1ccccc1`, the activation is 84% (active).
On to `COc1cc(NC(=O)COC(=O)CSc2ccc3ccccc3c2)c(C)cc1[N+](=O)[O-]`, for which the activation was 60% (active).
On to `CC(C)NS(=O)(=O)c1ccc(NC(=O)c2cccnc2)cc1`, for which the activation was 0.76%.
As to `O=C(O)CCN1C(=O)CC2(CCCCC2)C1=O`, the activation is -1.21%.
